According to PubChem BioAssay AID1220 (Sanford-Burnham Center for Chemical Genomics, 2008):
Out of some 190,000 compounds screened, about 1,300 (0.68%) were called active. What follows is part of a selection rich in actives, with near analogues and random picks from the rest. Unmarked numbers belong to inactive results. No stated cut-off is given here; in the data, active means inhibition above about 50%; inactive means the rest.

target: Mannose-6-phosphate isomerase (Homo sapiens) (UniProt P34949); assay: human PMI inhibitors, high substrate, primary screen, biochemical, fluorescence intensity, high mannose 6-phosphate (AID 1220); settings: recombinant PMI enzyme, coupled fluorescence intensity; at 20 µM; stronger effect = higher value
Sequence (P34949 whole entry, looked up): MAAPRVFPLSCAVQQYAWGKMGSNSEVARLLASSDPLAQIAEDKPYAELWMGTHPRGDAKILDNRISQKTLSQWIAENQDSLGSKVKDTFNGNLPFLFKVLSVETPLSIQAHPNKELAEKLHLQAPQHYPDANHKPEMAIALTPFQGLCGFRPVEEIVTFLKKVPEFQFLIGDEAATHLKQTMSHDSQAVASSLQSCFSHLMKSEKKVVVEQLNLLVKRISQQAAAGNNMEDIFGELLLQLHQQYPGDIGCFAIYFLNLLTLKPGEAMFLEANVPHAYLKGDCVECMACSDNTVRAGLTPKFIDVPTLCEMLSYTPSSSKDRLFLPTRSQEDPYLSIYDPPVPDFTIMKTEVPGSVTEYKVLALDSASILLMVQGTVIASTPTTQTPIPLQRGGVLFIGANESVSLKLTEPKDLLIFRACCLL

SMILES | inhibition
CCc1nc(Nc2ccc3c(c2)OCO3)c2oc3ccccc3c2n1 | 23%
Cc1ccc(Cl)cc1NC(=S)N(CCCN1CCOCC1)Cc1ccco1 | -6.2%
Cc1ccc(NC(=O)c2ccc(Nc3c([N+](=O)[O-])cc([N+](=O)[O-])cc3[N+](=O)[O-])cc2)cc1 | 3.9%
COc1ccc(N2C(=O)C(Cl)=C(N(CCO)Cc3ccccc3)C2=O)cc1 | 3.2%
O=C1Nc2ccc(S(=O)(=O)N3CCCC3)c3ccc(S(=O)(=O)N4CCCC4)c1c23 | 32.5%
COc1ccccc1N/C=C1/Sc2cc(Cl)ccc2NC1=O | 3%
Cc1c(C(=O)NCC2CCCO2)oc2ccc(S(=O)(=O)N3CCCCC3)cc12 (centres undefined) | -6.8%
CC(=O)Nc1ccc(NS(=O)(=O)c2cc(C)sc2C)cc1 | 61.6% (active)
N#CC1(C#N)CC(C=O)=C(N)C1(C#N)CC(=O)C12CC3CC(CC(C3)C1)C2 (centres undefined) | 32.5%
CCn1c2ccccc2c2nc3cc(C(=O)O)ccc3nc21 | 33.7%
COc1ccccc1NC1=C(N2CCCCC2)C(=O)c2ccccc2C1=O | 2.6%
COc1cc(C2CC(=O)NC3=C2C(=O)CC(C)(C)C3)ccc1O (centres undefined) | 4.3%
O=C(Oc1c(Cl)cc(Cl)c2cccnc12)c1cccs1 | 1.8%
CN1C(=O)C(Cl)(Cl)C(=O)c2ccccc21 | 68.4% (active)
O=C(NC1CCCCC1)C(c1ccccc1)N(C(=O)c1cccs1)c1ccc2c(c1)OCO2 (centres undefined) | -2.5%
O=C(/C=C/c1ccccc1Cl)NCc1ccccc1 | 7.8%
CC1=CC(=O)C=C(C)C1=NOc1ccc([N+](=O)[O-])cc1 | 53.2% (active)
CC(C)C(=O)NC(c1ccco1)c1ccc2cccnc2c1O (centres undefined) | 37.8%
O=C(Cc1ccccc1[N+](=O)[O-])Nc1ccc2c(c1)OCO2 | 0%
Oc1ccc(CCC2CCCCN2Cc2nc(C3CC3)no2)cc1 (centres undefined) | 5.5%
Cc1[nH]c(=S)sc1Cc1ccc(F)cc1 | 6.5%
Cn1c(=S)n(/N=C/c2ccc3c(c2)OCO3)c2ccccc21 | -3.6%

SMILES | inhibition
O=C(O)c1cn(Cc2cccnc2)c(=O)c2ccccc12 | 1.5%
Cc1c(Nc2cc(N3CCOCC3)c3nonc3c2[N+](=O)[O-])c(=O)n(-c2ccccc2)n1C | 27.1%
COc1ccc(CC(=O)NNC(=O)c2cccs2)cc1 | -0.3%
COc1ccc(OC)c(S(=O)(=O)Nc2ccccc2SC)c1 | 57.1% (active)
CN(Cc1cccnc1)C(=O)CC1C(=O)NCCN1Cc1ccc(-c2ccccc2)cc1 (centres undefined) | 8.9%
COc1ccccc1C(=O)NNC(=O)c1ccccc1F | -3.9%
Nc1ccccc1C(=O)N=Nc1[nH]c(N)c2ccccc12 | 9.9%
COc1ccc(-n2c(Cn3c(=O)sc4ccccc43)nnc2SCC(=O)N2CCCC2)cc1 | -4.6%
CCCN1C(=O)/C(=C/C=C2\N(CC)c3ccccc3C2(C)C)SC1=S | 10.7%
O=C(NCCN1CCCCC1)c1cc(OCC(F)(F)F)ccc1OCC(F)(F)F | 7.9%
COc1cc(/C=C(\C#N)c2nc3ccccc3[nH]2)cc(Br)c1OCc1ccccc1 | -16.7%
CCc1ccc(Oc2cc(C)nc(N)n2)cc1 | -0.3%
O=[N+]([O-])c1cc(CN2CCN(c3ccccc3)CC2)c(O)c2ncccc12 | 35.7%
CC(C)(C)NC(=O)CSc1nc(N)cc(=O)[nH]1 | 0.4%
CCOC(=O)C1=C(O)C(=O)N(c2ccc(S(N)(=O)=O)cc2)C1c1ccc(OC)cc1 (centres undefined) | 4.3%
CCC(C(=O)OCC(=O)Nc1ccc(OC)cc1OC)c1ccccc1 (centres undefined) | 10.5%
COc1ccc(CCNC(=O)CS(=O)(=O)c2cn(CC(=O)N3CCCC3)c3ccccc23)cc1OC | 46.9%
CCCn1nc(C(=O)NCc2ccccn2)c2ccccc2c1=O | -1.4%
COc1ccc(C(=O)OCC(=O)c2ccc(C3CCCCC3)cc2)cc1 | 9.2%
CCN(CC)c1ccc(NC(=O)c2ccccc2)cc1S(=O)(=O)Nc1ccccc1OC | 9.4%
CN1C(=O)NC(NC(=O)c2ccncc2)(C(F)(F)F)C1=O (centres undefined) | 4.6%
Cc1cc(NN)nc(NS(=O)(=O)c2ccccc2)n1 | 5%

SMILES | inhibition
CCN(CC)C(=O)CSc1nc(O)c(Cc2ccccc2)c(=O)n1-c1ccccc1 | -5.3%
CCN1CCN(c2nc(-c3ccncc3)nc3ccccc23)CC1 | 6.3%
COc1ccc(CN2CCN(Cc3csc(C(C)=O)c3)CC2CCO)c(C)c1C (centres undefined) | -1.9%
COc1ccccc1NC(c1cccnc1)c1ccc2cccnc2c1O (centres undefined) | 51.7% (active)
COc1cc(N2CCCC2)c(OC)cc1/C=C(/C#N)c1ccc(Br)cc1 | 13.6%
COc1ccc(Cc2n[nH]c(=S)n2C)cc1Br | 0.8%
COc1ccc2nc(NC(=O)c3ccc(-c4cccc([N+](=O)[O-])c4)o3)sc2c1 | -5.7%
CCc1ccccc1S(=O)(=O)Cc1ccc(C(=O)NCc2ccc3c(c2)OCO3)o1 | -1.6%
CCN(CCn1cccn1)C(=O)CCc1nnc(-c2ccc3c(c2)OCO3)o1 | 5.8%
O=C(COC(=O)CCc1ccccc1)Nc1cc(S(=O)(=O)N2CCOCC2)ccc1N1CCCC1 | 7.1%
O=C(NCc1ccccc1)Nc1cccn(Cc2c(F)cccc2Cl)c1=O | 53.7% (active)
COc1ccc(N=c2sc3ccccc3n2C)cc1 | 0.4%
O=C(Oc1ccc(NC2=C(Cl)C(=O)c3ccccc3C2=O)cc1)c1ccc([N+](=O)[O-])cc1 | 32.9%
O=C(O)CCC(=O)Nc1ccc(C(=O)OCC(=O)c2ccc(Cl)cc2Cl)cc1 | 6.3%
Cc1c2c(nc3c(C(=O)NC4CC4)cnn13)CCCC2 | -0.9%
COc1ccc(CC(=O)OC(C)CN2CCOCC2)cc1 (centres undefined) | -1.4%
CC(C)(C)/C(COc1ccccc1[N+](=O)[O-])=N/O | 5.7%
Cc1ccc2c(c1)NC(=O)C(CC(=O)NCCCN1CCN(c3cc(C)ccc3C)CC1)O2 (centres undefined) | 9.9%
Cc1cc(=O)oc2cc(OCC(O)CN3CCN(c4ccc(F)cc4)CC3)ccc12 (centres undefined) | 7.1%
CN1CCC(N2CCCC(C(=O)O)C2)CC1 (centres undefined) | -1.5%
